# VACV mCherry inh – qHTS for Stage-Specific Inhibitors of Vaccinia Orthopoxvirus: mCherry Reporter Primary qHTS; Potency, µM (titrated, usually from 36.5 µM), without a hit: at the highest dose activity change, negative = inhibition, actives largely listed as inhibitors; Vaccinia virus mCherry reporter infection, fluorescence; hit rate 0.63% among 310,000; calls by dose curve; tested in A549 cells; note: potency is the fitted concentration of half-maximal effect; nearly all actives have a fitted effect of over 35% in size
# FMDV inh – High Throughput Screening for Foot and Mouth Disease Virus Antivirals; hit rate 1.2% among 410,000; AID 1159524, 2015; Potency, µM (top dose mostly 57.9 µM), without a hit: top-dose activity change, negative = inhibition, hits mostly inhibitors; FMDV antiviral cell-based qHTS; calls by dose curve; tested in HEK293T cells; note: read-out not given here; potency is the fitted concentration of half-maximal effect; nearly all actives have a fitted effect of over 45% in size
# VACV Venus inh – qHTS for Stage-Specific Inhibitors of Vaccinia Orthopoxvirus: Venus Reporter Primary qHTS | Vaccinia virus Venus reporter expression, fluorescence | hit rate 0.46% among 330,000 | Potency, µM (highest dose often 36.5 µM), for inactives: top-dose activity change, negative = inhibition, hits mostly inhibitors | AID 720580, 2013; calls by dose curve; tested in A549 cells; note: potency is the fitted concentration of half-maximal effect; nearly all actives have a fitted effect of over 30% in size
# Lassa entry inh – qHTS for Inhibitors of binding or entry into cells for Lassa Virus. Potency, µM (titrated, usually from 37.9 µM), inactives show at the top dose activity change, negative = inhibition, hits mostly inhibitors. Lassa virus pseudotype entry inhibition, cell reporter. hit rate 1.2% among 300,000; calls by dose curve; tested in HEK293 cells; note: potency is the fitted concentration of half-maximal effect; nearly all actives have a fitted effect of over 50% in size
# MARV entry inh – qHTS for inhibitors of binding or entry into cells for Marburg Virus | Marburg virus pseudotyped entry inhibition, cell reporter | Potency, µM (top dose mostly 37.8 µM), inactives show at the top dose activity change, negative = inhibition, usual class: inhibitors | hit rate 1.8% among 300,000 | AID 540276, 2011; calls by dose curve; tested in HEK293 cells; note: potency is the fitted concentration of half-maximal effect
# HCMV antiviral – qHTS Assay for inhibitors of the human cytomegalovirus (HCMV); hit rate 4.5% among 410,000; AID 1259415, 2018; HFF cells, HCMV-luciferase reporter, 72 h; active compounds read low; activity change, negative = inhibition, % at 57.5 µM; in the data active = activity change below about -60%; inconclusive = no clear call, values can overlap the other calls; inactive = above about -39%
#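 Screen run at 2 compound doses on HFFs infected with reporter HCMV, MOI 1 PFU/cell. Luciferase activity from cell lysates at 72 h post infection gave inhibition relative to buffer-only and Salinomycin wells.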
# The depositor's hits bear a star; i = inactive; u = inconclusive; x = no result shown; ! = a repeat was not active; [ ] = dose if it differs, or a comment. Hits are enriched below; roughly 6.5% of the tested compounds scored in any of these assays. % is set by controls: 0 for no effect and ±100 for the full control effect.
SMILES,VACV mCherry inh,FMDV inh,VACV Venus inh,Lassa entry inh,MARV entry inh,HCMV antiviral
Cc1cccc(Nc2nnc(-c3ccc(N4CCOCC4)c([N+](=O)[O-])c3)c3ccccc23)c1,-13%,-13%,-27%,10µM*,2.2µM*,-68*
O=C(C=Cc1ccccn1)c1ccccc1O,-6%,u,2%,-13%[46.1 µM],-23%[46.1 µM],-80*
C[C@]12CC[C@H](O)C[C@H]1CC[C@@H]1[C@@H]2C[C@@H](O)[C@]2(C)[C@@H](C3=CC(=O)OC3)CC[C@]12O,1.1µM*,u,1.1µM*,x,x,-100*
Cc1ccc(Cn2c(=O)n(-c3ccccc3)c(=O)c3ccc(C(=O)NCc4ccco4)cc32)cc1,u,48%,u,-15%[46.1 µM],4%[46.1 µM],-61*
CCOC(=O)Cc1csc(NC(=O)CC)n1,-2%,x,0%,1%,3%,6
COc1ccc(C(O)(c2ccccc2)C(C(=O)O)c2ccccc2)cc1 (centres undefined),-6%,0%,-13%,1%[46.1 µM],16%[46.1 µM],-5
CCOC(=O)C1CCCN(S(=O)(=O)c2nc3nc(C)cc(C)n3n2)C1 (centres undefined),-9%,0%,-16%,-9%,19%,-6
O=C(/C=C/Nc1ccc(F)cc1Br)c1ccccc1,3%,2.8µM*,-3%,2µM*,u,u
COc1ccc(CNC(=O)c2cc3c(=O)n(Cc4ccc(OC)cc4)ccc3nc2C)cc1,-26%,0%,-25%,-13%[46.1 µM],x,-75*
CCCc1ccc(-c2cc(C(=O)NN3CCOCC3)c3ccccc3n2)cc1,x,32%,x,3%,u,31
O=C(NC1CCN(S(=O)(=O)c2cccc([N+](=O)[O-])c2)CC1)C1CCCCC1,-2%,0%,-4%,4%,-2%[46.1 µM],10
CC(=O)C1=C(O)C2(C)c3c(O)c(C)c(O)c(C(C)=O)c3OC2CC1=O (centres undefined),u,10µM*,u,x,x,u
Cc1cc(NC(=O)CSc2nnc(-c3ccccc3)n2C)no1,-1%,5%,-15%,0%,9%[46.1 µM],-28
CC(C)(C)C(=O)Nc1ccc(NC(=O)c2ccco2)nc1,-8%,6.3µM*,-6%,u,u,-96*
COc1ccc(N2CCN(CCCNC(=O)c3c(C)nn(-c4ccc(F)cc4)c3-n3cccc3)CC2)cc1,-25%,u,-11%,-21%[46.1 µM],x,-25
O=C(Cn1ncc2c3ccccc3n(Cc3ccccc3)c2c1=O)NCCc1ccc(Cl)cc1,u,-25%,u,11%[46.1 µM],11%[46.1 µM],-69*
COC(=O)c1cc(CNC(=O)c2ccccc2OC)cc(NC(=O)c2ccccc2F)c1,-21%,32%,-11%,x,x,x
CC(=O)N1CCOc2ccc(S(=O)(=O)N3CCC(C(=O)Nc4cc(C)ccc4C)CC3)cc21,-15%,-17%,-3%,17%[46.1 µM],-1%[46.1 µM],-64*
Cc1cccc2cc(C#N)c(NCCNS(=O)(=O)c3ccccc3)nc12,-6%,21%,-3%,-2%,u,-3
Brc1ccc(-c2csc3ncnc(-n4nnc5ccccc54)c23)cc1,-11%,u,-23%,u,13µM*,-68*
Cc1oc(-c2ccccc2)cc1C(=O)NC1CCN(Cc2ccccc2)CC1,i,u,-14%,-6%,u,u
CCCCNc1c(-c2ccc(OC)c(SC(C)CC)c2)nc2cnccn12 (centres undefined),u,u,-18%,x,x,-20
CCN1CCN(Cc2c(O)ccc3oc(C)c(C(=O)Nc4ccc(OC)c(Cl)c4)c23)CC1,-9%,-27%,2%,u,u,-18
COc1ccccc1N1CCN(c2nc(CNC(=O)c3sc(C)nc3C)nc3ccccc23)CC1,-17%,u,-13%,x,x,x
COc1ccc(CN2C(=O)C(n3ccc4ccccc43)c3cc(F)ccc32)cc1 (centres undefined),x,x,x,x,x,14
SMILES,VACV mCherry inh,FMDV inh,VACV Venus inh,Lassa entry inh,MARV entry inh,HCMV antiviral
COc1ccc(/C=C2\SC(=S)N(Cc3cccnc3)C2=O)cc1C,-6%,16%,5%,9%,u,6
CCN(CC)c1ccc(/C=N/NC(=O)c2c(Cl)cnn2C)c(O)c1,1.1µM*,21%,u,21µM*,1.1µM*,-101*
CCOc1ccc(CCNC(=O)c2cnc3sc(N4CCCCCC4)nn3c2=O)cc1,-8%,u,u,u,x,21
O=C(CNc1cccc2ccccc12)N/N=C/c1ccc[nH]1,u,-7%,u,u,u,-68*
COc1ccc(Cl)cc1C(=O)NCCS(=O)(=O)N1CCN(c2ccccc2OC)CC1,u,8.9µM*,-27%,-13%[46.1 µM],x,-20
CN(CCC#N)C(=O)CSc1nnc(-c2c[nH]c3ccccc23)o1,x,19%,x,x,x,50
CCc1ccc(C(=O)Nc2ccc(OC)c(S(=O)(=O)N3CCCCC3)c2)cc1,x,u,x,x,x,-97*
CCC(C)N1C(=O)/C(=C\c2cc3c4c(c2)CCCN4CCC3)C(=O)NC1=S (centres undefined),4%,32µM*,8%,5%,1%,-34
COc1ccc(NC(=O)Cn2ncc(Cl)c(Cl)c2=O)cc1S(=O)(=O)N1CCOCC1,-2%,40µM*,-15%,u,u,-100*
C=CCC12OC3(OC)CC1[C@H](C)[C@@H](c1ccccc1)C2[C@]3(O)CC=C (some centres undefined),x,x,x,x,6%[14.2 µM],x
O=C(CCN1C(=O)/C(=C/c2ccccc2Cl)SC1=S)NNC(=O)c1ccccc1O,u,0%,45%,u,-21%[46.1 µM],21
CC(NC(=O)C(NS(=O)(=O)c1cccs1)C(C)C)c1ccc(S(N)(=O)=O)cc1 (centres undefined),x,-7%,x,x,x,-31
COc1cc(S(=O)(=O)Nc2ccc(C)cc2)ccc1NC(=O)c1ccncc1,-8%,35%,-22%,2%,u,-19
CCOc1cc(CNCCSc2nnnn2C)ccc1OCc1ccc(Cl)cc1Cl,u,u,-28%,-5%[46.1 µM],u,-99*
COc1ccccc1CCNS(=O)(=O)c1ccc(N2CCCCS2(=O)=O)cc1,-8%,11%,-12%,-3%[46.1 µM],x,-24
CSc1ncc(CN2CCCCC2C(=O)Nc2ccc(Oc3ccccc3)nc2)cn1 (centres undefined),-14%,-16%,-12%,-5%,5.6µM*,-30
CCC(C)n1c(SCC(=O)Nc2cc(C)on2)nc2ccccc2c1=O (centres undefined),i,-23%,u,-12%,4µM*,-6
Clc1ccc(COc2cccc(CNCc3ccncc3)c2)cc1,-20%,u,-22%,u,0%[46.1 µM],-75*
COc1ccc(S(=O)(=O)NCc2ccncc2)cc1OC,x,19%,x,-9%,-19%,-65*
CCCCn1c(=N)n(CCCOc2ccc(F)cc2)c2ccccc21,u,u,u,u,10µM*,-67*
CCCCCCCCCCCCCCCC[N+](C)(C)Cc1ccc(F)cc1,-24%,-9%,u,u,u,-89*
